Data reported in the supplement of paper PMC10849652.
Of roughly 7,900 targets only a part is listed; those with a hit were picked by preference. About 0.6% of all pairs of compound and target were hits.

What follows are targets tested with COc1cccc2cc(-c3nc([C@H]4CC[C@H](C(=O)O)CC4)n4ncnc(N)c34)[nH]c12 (assay: log2 fold change, soluble protein after heating vs DMSO (PISA); higher = thermal stabilisation; K562 cells, 10 uM, 30 min; active = over 0.2 and 3.5 SD of the protein, either way, in both replicates (recomputed)).
Method in brief: (§1)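 K562 cells at 2×10^6 cells/mL were exposed to 10 μM compound for 30 min, then aliquots were heated for 3 min across 48°C-58°C, pooled, and extracted in PBS containing 0.5% NP-40 at 4°C. The supernatant after 21,000xg for 90 min was taken as soluble protein and measured by TMTpro 16plex LC-MS/MS with channel sums equalised. Thermal stability is reported relative to control samples, with values from duplicates. Fold changes are given on a log2 scale.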

Sequence of UniProt Q86UU1 (Q86UU1 whole entry, looked up): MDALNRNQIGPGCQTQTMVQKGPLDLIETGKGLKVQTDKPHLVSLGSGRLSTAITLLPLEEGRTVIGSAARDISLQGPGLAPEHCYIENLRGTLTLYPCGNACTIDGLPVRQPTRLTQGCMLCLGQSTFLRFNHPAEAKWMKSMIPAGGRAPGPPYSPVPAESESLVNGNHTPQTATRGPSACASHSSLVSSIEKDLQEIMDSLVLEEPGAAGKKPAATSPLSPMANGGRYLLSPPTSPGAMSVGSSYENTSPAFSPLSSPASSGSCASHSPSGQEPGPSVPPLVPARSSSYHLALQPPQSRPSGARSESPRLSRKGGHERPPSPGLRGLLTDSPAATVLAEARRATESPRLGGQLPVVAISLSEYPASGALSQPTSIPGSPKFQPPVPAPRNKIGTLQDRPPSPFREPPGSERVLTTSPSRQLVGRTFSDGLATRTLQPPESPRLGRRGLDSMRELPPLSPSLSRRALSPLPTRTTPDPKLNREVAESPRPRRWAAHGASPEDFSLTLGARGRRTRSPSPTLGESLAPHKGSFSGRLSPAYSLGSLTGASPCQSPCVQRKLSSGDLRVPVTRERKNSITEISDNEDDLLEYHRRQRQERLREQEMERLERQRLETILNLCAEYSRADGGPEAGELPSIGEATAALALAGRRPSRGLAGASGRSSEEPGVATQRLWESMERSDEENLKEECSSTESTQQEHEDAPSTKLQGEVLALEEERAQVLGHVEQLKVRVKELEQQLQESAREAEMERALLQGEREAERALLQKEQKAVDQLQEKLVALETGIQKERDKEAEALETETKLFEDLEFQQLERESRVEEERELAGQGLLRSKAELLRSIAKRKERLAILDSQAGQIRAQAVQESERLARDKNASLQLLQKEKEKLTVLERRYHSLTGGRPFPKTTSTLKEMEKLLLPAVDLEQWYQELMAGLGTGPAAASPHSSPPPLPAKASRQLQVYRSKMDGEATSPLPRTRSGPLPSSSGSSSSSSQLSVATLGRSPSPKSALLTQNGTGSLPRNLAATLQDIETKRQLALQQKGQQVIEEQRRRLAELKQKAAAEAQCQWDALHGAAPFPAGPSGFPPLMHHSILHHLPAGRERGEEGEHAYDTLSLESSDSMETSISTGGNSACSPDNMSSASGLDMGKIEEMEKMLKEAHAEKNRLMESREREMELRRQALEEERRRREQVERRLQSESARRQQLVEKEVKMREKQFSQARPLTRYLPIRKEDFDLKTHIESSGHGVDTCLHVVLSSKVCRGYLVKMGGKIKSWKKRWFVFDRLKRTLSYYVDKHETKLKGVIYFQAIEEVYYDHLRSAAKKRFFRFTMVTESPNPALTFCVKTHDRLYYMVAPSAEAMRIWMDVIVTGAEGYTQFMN
Sequence of UniProt Q9BZL4 (Q9BZL4 whole entry, looked up): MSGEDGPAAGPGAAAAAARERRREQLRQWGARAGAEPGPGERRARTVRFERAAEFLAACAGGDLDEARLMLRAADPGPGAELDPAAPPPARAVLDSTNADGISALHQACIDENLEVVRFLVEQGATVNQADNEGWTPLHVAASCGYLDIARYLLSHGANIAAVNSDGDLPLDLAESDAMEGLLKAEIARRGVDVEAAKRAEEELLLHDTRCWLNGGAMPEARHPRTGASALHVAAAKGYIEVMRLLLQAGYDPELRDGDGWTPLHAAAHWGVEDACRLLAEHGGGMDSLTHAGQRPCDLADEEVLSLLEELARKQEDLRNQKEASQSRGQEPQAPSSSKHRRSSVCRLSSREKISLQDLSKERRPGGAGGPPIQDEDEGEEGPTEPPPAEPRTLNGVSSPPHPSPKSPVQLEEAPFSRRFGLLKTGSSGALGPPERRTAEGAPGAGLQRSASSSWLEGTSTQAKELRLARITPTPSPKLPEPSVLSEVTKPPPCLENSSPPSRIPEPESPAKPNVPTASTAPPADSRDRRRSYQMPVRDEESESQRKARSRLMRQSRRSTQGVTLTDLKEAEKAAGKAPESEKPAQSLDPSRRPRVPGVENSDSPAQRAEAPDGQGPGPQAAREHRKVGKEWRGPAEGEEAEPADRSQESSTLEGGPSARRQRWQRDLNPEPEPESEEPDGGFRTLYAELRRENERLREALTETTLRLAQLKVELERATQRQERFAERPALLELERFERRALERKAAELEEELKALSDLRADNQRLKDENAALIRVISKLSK
Sequence of UniProt Q15173 (Q15173 whole entry, looked up): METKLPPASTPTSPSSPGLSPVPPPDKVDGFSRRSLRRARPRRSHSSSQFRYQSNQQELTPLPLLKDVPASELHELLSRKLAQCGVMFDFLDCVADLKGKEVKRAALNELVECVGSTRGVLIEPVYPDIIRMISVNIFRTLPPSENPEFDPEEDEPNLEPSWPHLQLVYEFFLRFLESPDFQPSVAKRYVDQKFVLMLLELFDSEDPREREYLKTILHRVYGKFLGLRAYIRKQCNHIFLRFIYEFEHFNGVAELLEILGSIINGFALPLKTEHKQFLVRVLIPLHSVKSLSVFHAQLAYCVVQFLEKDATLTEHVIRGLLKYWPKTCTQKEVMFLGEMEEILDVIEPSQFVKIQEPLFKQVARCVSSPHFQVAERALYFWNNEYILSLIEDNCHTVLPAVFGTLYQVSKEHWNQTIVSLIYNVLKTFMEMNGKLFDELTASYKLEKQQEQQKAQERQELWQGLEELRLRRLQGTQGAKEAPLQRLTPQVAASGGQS
Sequence of UniProt Q14442 (Q14442 whole entry, looked up): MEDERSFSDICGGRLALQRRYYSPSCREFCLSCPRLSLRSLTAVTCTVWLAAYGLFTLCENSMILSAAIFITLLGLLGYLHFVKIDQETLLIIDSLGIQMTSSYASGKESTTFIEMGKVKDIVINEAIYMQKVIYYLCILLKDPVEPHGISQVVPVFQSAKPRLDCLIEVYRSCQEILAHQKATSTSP
Sequence of UniProt Q9NYI0 (Q9NYI0 whole entry, looked up): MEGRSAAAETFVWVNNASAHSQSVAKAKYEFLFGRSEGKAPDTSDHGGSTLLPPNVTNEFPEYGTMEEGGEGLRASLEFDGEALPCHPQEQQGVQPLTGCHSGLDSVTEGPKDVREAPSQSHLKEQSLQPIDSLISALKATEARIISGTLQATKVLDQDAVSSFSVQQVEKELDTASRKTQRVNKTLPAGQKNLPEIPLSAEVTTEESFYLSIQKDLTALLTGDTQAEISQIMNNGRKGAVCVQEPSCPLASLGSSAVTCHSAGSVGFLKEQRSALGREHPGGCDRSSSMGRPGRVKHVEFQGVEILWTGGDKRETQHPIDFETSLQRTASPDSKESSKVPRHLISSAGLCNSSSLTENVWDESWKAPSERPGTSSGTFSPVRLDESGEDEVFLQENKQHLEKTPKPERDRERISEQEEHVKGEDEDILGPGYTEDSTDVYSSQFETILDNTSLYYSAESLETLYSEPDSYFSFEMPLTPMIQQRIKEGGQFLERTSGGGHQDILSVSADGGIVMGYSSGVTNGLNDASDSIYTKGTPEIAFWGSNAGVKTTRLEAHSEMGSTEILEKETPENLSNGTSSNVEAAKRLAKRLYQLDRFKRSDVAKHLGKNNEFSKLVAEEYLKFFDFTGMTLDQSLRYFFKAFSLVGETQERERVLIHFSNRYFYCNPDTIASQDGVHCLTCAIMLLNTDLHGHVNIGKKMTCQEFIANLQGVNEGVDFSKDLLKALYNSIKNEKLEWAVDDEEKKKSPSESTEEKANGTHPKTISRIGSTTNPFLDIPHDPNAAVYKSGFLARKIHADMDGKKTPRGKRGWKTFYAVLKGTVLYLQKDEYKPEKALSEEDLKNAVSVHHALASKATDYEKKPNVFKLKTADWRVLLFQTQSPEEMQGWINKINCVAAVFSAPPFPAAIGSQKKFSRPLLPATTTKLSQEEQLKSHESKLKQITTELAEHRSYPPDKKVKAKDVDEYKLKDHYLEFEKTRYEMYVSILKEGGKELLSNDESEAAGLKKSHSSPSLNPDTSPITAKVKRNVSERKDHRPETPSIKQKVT
Sequence of UniProt Q8NDX5 (Q8NDX5 whole entry, looked up): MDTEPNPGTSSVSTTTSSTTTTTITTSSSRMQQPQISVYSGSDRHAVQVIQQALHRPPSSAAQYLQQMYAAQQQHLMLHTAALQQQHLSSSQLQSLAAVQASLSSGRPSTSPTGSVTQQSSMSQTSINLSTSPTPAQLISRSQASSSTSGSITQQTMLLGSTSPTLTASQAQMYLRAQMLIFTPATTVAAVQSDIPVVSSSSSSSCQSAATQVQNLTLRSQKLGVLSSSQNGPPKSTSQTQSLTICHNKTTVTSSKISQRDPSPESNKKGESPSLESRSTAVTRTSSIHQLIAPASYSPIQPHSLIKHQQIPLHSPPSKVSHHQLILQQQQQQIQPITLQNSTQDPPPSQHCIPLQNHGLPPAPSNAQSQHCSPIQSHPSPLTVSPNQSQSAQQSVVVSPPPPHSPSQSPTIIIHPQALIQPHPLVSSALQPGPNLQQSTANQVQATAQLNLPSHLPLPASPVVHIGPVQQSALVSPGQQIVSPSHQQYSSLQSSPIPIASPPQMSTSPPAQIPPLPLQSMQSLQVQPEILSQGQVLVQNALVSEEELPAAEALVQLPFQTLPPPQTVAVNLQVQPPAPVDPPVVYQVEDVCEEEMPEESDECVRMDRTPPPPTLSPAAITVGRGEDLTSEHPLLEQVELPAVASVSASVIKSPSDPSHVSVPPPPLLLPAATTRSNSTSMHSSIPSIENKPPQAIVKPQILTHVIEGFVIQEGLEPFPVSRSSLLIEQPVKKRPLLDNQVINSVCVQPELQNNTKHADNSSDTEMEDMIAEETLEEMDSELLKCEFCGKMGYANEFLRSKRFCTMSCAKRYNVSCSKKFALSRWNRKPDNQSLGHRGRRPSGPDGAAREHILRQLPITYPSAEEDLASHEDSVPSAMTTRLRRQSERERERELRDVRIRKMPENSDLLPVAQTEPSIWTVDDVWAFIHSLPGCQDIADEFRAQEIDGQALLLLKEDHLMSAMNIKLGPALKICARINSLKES
Sequence of UniProt Q15126 (Q15126 whole entry, looked up): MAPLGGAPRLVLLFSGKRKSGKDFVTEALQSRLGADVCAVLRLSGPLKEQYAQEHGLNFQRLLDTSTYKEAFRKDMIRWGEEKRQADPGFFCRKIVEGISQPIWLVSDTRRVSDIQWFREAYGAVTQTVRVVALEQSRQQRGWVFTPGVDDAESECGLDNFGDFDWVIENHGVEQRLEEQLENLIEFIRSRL

log2 fold change, inactive:
PCNX1 (UniProt Q96RV3) 0.035
PIAS4 (UniProt Q8N2W9) -0.167
PMS2CL (UniProt Q68D20) -0.099
PKM isoform 2 (UniProt P14618) 0.059
PTPA (UniProt A6PVN8) 0.297
PSMC3 (UniProt E9PLG2) 0.079
PPP2R5C isoform 2 (UniProt Q13362) -0.009
PMVK (UniProt Q15126) -0.144
POLR2E (UniProt P19388) 0.029
PCF11 (UniProt O94913) 0.106
PHLDB1 isoform 2 (UniProt Q86UU1) -0.032
PPP2R5B (UniProt Q15173) -0.058
PSD3 (UniProt Q9NYI0) 0.069
PRKX (UniProt P51817) 0.098
PUF60 isoform 2 (UniProt Q9UHX1) 0.027
PIGH (UniProt Q14442) 0.038
PHRF1 (UniProt Q9P1Y6) -0.121
PIM1 isoform 2 (UniProt P11309) -0.327
PPP1R12C (UniProt Q9BZL4) -0.009
PCBP2 (UniProt F8VZX2) -0.018
PHC3 isoform 7 (UniProt Q8NDX5) 0.203

These targets were tested with CS(=O)(=O)CCNCc1ccc(-c2ccc3ncnc(Nc4ccc(OCc5cccc(F)c5)c(Cl)c4)c3c2)o1 [lapatinib] in the same assay as above.
Method in brief: as §1

log2 fold change, inactive:
PCNX1 (UniProt Q96RV3) -0.475
PIAS4 (UniProt Q8N2W9) -0.017
PKM isoform 2 (UniProt P14618) -0.115
PTPA (UniProt A6PVN8) 0.043
PTEN isoform 2 (UniProt P60484) 0.094
PDE4A (UniProt P27815) -0.016
PRR14L (UniProt Q5THK1) 0.1
POLR2E (UniProt P19388) -0.013
PCF11 (UniProt O94913) 0.012
PHLDB1 isoform 2 (UniProt Q86UU1) -0.039
PPP2R5B (UniProt Q15173) 0.051
PSD3 (UniProt Q9NYI0) -0.07
PUF60 isoform 2 (UniProt Q9UHX1) 0.407
PSMA3 (UniProt G3V4X5) -0.18
PIGH (UniProt Q14442) -0.009
PHRF1 (UniProt Q9P1Y6) 0.194
PPP1R12C (UniProt Q9BZL4) 0.084
PSMC1 (UniProt G3V4X1) -0.105
PSMA3 (UniProt H0YJ03) 0.021
PHC3 isoform 7 (UniProt Q8NDX5) 0.05
POLB (UniProt P06746) -0.006
